Measurements: PubChem BioAssay AID488922 (Johns Hopkins Ion Channel Center, 2010)
Hit rate of the full screen: of about 310,000 compounds, about 3,800 (1.2%) were called active. The sample holds actives, similar compounds and a random draw of the others, so the mix is not that of the screen.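 How the source made its calls: active means ratio B-score over 3 SD below the library mean, with starting fluorescence within 5 SD of its mean; inactive means the rest, inconclusive results apart.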

target: Potassium channel subfamily K member 9 (Homo sapiens) (UniProt Q9NPC2); test: KCNK9 potassium channel inhibitors, primary screen, HEK293 cells, thallium flux (AID 488922); conditions: HEK293 KCNK9, FluxOR thallium flux fluorescence, at 10 µM; stronger effect = lower value;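 on B-score: negative B-score means less thallium flux so channel inhibition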
Sequence (Q9NPC2 whole entry, looked up): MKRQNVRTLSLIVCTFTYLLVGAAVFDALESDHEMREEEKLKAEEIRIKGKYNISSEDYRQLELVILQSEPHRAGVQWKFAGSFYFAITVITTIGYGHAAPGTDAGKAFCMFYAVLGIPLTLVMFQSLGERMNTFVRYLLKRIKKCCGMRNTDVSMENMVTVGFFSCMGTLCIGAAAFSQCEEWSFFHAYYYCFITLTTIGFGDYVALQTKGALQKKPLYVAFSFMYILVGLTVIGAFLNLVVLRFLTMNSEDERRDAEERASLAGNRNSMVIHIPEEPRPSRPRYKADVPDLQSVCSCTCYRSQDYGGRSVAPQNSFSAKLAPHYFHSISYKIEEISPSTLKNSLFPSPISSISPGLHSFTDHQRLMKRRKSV

Row | Structure (SMILES) | B-score
1 | COc1ccc(C2CC(c3cccs3)=NN2C(=O)CSc2nnc(N)s2)cc1OC (stereo not given) | inactive
2 | CCC1CCC/C1=N\NC(=O)c1ccc(Cl)cc1 (stereo not given) | inactive
3 | O=C1CCN(Cc2ccc([N+](=O)[O-])cc2)CCN1[C@H](CO)Cc1ccccc1 | inactive
4 | c1coc(CNc2ncnc3ccccc23)c1 | inactive
5 | Brc1ccc(C2CC(c3ccccc3)=Nc3ccccc3N2)cc1 (stereo not given) | -9.6 (active)
6 | COc1ccc2c3c(c(=O)oc2c1OCC(=O)C(C)(C)C)CCCC3 | inactive
7 | C=C1CCN([C@H](C(=O)NCc2cc(OC)c(OC)c(OC)c2)C(C)C)S(=O)(=O)c2ccccc21 | inactive
8 | O=C(O)CSc1c2c(nc3cc(C(=O)Nc4cccc(C(F)(F)F)c4)ccc13)CCCC2 | inactive
9 | Cc1cc(C)nc(NS(=O)(=O)c2ccc(N3C(=O)C4CCCCC4C3=O)cc2)n1 (stereo not given) | inactive
10 | CC1(C)CC(=O)CC2(C1)NCC(c1ccccc1Cl)c1c2[nH]c2ccccc12 (stereo not given) | -14.9 (active)
11 | COc1cccc(-c2nn(C)c3sc(C(=O)N4CCN(c5ccccc5)CC4)cc23)c1 | -9.93 (active)
12 | Cc1n[nH]c(=O)c2c1nnn2Cc1ccc(F)cc1 | inactive
13 | COc1ccc(OCC(=O)Nc2ccc(NC(=O)c3ccco3)c(C)c2)cc1 | inactive
14 | COc1cc(NC(=O)c2ccccc2)c(OC)cc1NC(=O)Cc1ccccc1 | inactive
15 | CN(Cc1c(F)cccc1Cl)S(=O)(=O)c1cccs1 | inactive
16 | CCNC(=O)NC(=O)C(C)OC(=O)c1cc(S(=O)(=O)N2CCCCCC2)ccc1OC (stereo not given) | inactive
17 | CC1CCCN(CC(=O)Nc2cc(Cl)ccc2Oc2ccccc2)C1 (stereo not given) | inactive
18 | CN(c1ccc(OCC(=O)O)cc1)S(=O)(=O)c1ccc2ccccc2c1 | inactive
19 | O=C(COC(=O)c1cccs1)NCc1cccs1 | inactive
20 | Cc1ccc(-n2ncc3c(Nc4cccc(C(=O)O)c4)ncnc32)cc1 | inactive
21 | Cc1c(C(C)(C)O)[nH]c2ccc(C#N)cc12 | inactive
22 | Cc1cc(C)cc(C(=O)N2CCN=C2SCc2ccc([N+](=O)[O-])cc2)c1 | -7.18 (active)
23 | Cc1cc(C)cc(OCC(=O)O/N=C(\N)Cc2ccc([N+](=O)[O-])cc2)c1 | inactive
24 | COc1cccc(NC(=O)CN2CCN(c3nc(-c4cccc(OC)c4)cs3)CC2)c1 | inactive

Row | Structure (SMILES) | B-score
25 | CCCCn1c(=O)c(C(C)=O)c(O)c2ccccc21 | inactive
26 | CN(C)S(=O)(=O)N1CCC(Oc2cccc(C(=O)NCCCC3CCCC3)c2)CC1 | -14.3 (active)
27 | Cc1c(/C=N\NC(=O)c2cc3ccccc3o2)c2ccccc2n1C | -6.85 (active)
28 | CC(C)CC(=O)Nc1ccc(Cc2ccncc2)cc1 | inactive
29 | C[n+]1cc(-c2ccccc2)oc1-c1ccccc1 | inactive
30 | Clc1cccc(-c2nc3nc4ccccc4nc3n2Cc2ccco2)c1 | -10.9 (active)
31 | CN(C)/C=C(\C#N)C(=O)c1cccnc1Oc1cccc(F)c1 | inactive
32 | O=C(NNc1ccccc1Cl)C(O)(c1cccc(C(F)(F)F)c1)c1cccc(C(F)(F)F)c1 | -8.19 (active)
33 | Cc1ccc(OCCCn2c(=O)oc3ccccc32)cc1 | inactive
34 | O=C(NCc1ccco1)c1ccc([N+](=O)[O-])cc1Cl | inactive
35 | CCN(C(=O)c1ccc(Br)cc1)c1ccccc1 | inactive
36 | Cc1cc(C)c2[nH]c(=O)c(C(c3nnnn3Cc3ccc4c(c3)OCO4)N3CCCC3)cc2c1 (stereo not given) | inactive
37 | O=C(CSc1ncn[nH]1)Nc1nc(-c2cccc([N+](=O)[O-])c2)cs1 | inactive
38 | Cc1cc(Cl)ccc1C(=O)C1CCCN(C(=O)CCN2CCCO2)C1 (stereo not given) | inactive
39 | O=C(Nc1ccc(O)cc1)c1ccc(NC(=O)c2ccco2)cc1 | inactive
40 | CCCCN(CCCC)CC(O)Cn1c2ccccc2c(=O)c2ccccc21 (stereo not given) | inactive
41 | CCC(C)(C)n1nnnc1C(c1cccs1)N1CCN(c2nc3ccccc3s2)CC1 (stereo not given) | -9.04 (active)
42 | CCCCn1c(N)c(N(CCOC)C(=O)c2cccc(S(=O)(=O)N(C)c3ccccc3)c2)c(=O)[nH]c1=O | inactive
43 | CC1CCCN(C(C(=O)Nc2ccc(C(C)C)cc2)c2ccc3c(c2)OCO3)C1 (stereo not given) | -7.66 (active)
44 | CC(C)CNC(=O)C(=O)NCC(c1ccc2c(c1)OCO2)N1CCOCC1 (stereo not given) | inactive
45 | CCOC(=O)N1CCC(N(CCOC)C(=O)Nc2ccc(C)c(C)c2)CC1 | inactive
46 | O=C1CCN(CCCc2ccccc2)CCN1CCO | inactive
47 | CC(OC(=O)c1ccc(NS(=O)(=O)c2ccc3[nH]c(=O)[nH]c3c2)cc1)C(=O)Nc1cccc(Cl)c1Cl (stereo not given) | inactive
48 | O=C(NNS(=O)(=O)c1ccc(F)cc1)c1ccc([N+](=O)[O-])cc1Cl | inactive

Row | Structure (SMILES) | B-score
49 | Cc1ccc(-n2c(SCC(=O)Nc3ncc(Cl)cc3Cl)nc3ccccc32)cc1 | inactive
50 | COc1ccccc1-c1n[nH]c2c1[C@H](C)CC[C@H]2C(C)C | -6.66 (active)
51 | CCOc1ccc(NC(=O)N(CC(C)C)CC(C)C)cc1 | inactive
52 | Cc1ccc(CN(Cc2cccnc2)C(=S)Nc2cccc(Cl)c2C)cc1 | -6.65 (active)
53 | CCC(C)(C)n1nnnc1C(c1ccccc1OC)N1CCSCC1 (stereo not given) | -7.08 (active)
54 | c1ccc(CCn2nnnc2CN2CCN(C3CCCC3)CC2)cc1 | inactive
55 | O=C(COc1ccc2ccccc2c1)N1CCN(C(=O)c2cccs2)CC1 | inactive
56 | O=[N+]([O-])/C=C/c1ccc2c(ccn2Cc2ccccc2)c1 | -9.63 (active)
57 | CNC(=O)c1sc(Nc2ccc(OCc3ccccc3)cc2)nc1C | inactive
58 | Cn1nc(-c2ccccc2)c(CO)c1Sc1ccccc1 | inactive
59 | Cc1cc(C)n(-c2ccc(NC(=O)C3CCCCN3C(=O)c3cccs3)cc2)n1 (stereo not given) | inactive
60 | Cc1ccc2nc3c(cc(C(=O)NCCc4ccccc4)c(=N)n3CC3CCCO3)c(=O)n2c1 (stereo not given) | inactive
61 | CCCCCCCC(=O)NC(Nc1ccccc1OC)C(Cl)(Cl)Cl (stereo not given) | inactive
62 | Oc1ccccc1CN1CCN(C(c2ccccc2)c2ccccc2)CC1 | inactive
63 | Cc1nc2nc(SCC(=O)Nc3cccc(F)c3)[nH]c2cc1Br | inactive
64 | CC1CCCC(NC(=O)c2cccc(N3CCCC3=O)c2)C1C (stereo not given) | inactive
65 | COc1cccc(-c2cnc(OC(C)(C)C)nc2OC(C)(C)C)c1 | -8.72 (active)
66 | N#Cc1c(NCCO)ccc([N+](=O)[O-])c1NCCO | inactive
67 | CC1=NN(C(=O)c2ccc(Br)cc2)C(O)(c2ccccc2)C1 (stereo not given) | inactive
68 | Cc1ccc(-c2csc(N3CCN(c4cc5c(cc4Cl)nc(-c4ccncc4)n5CCOCCO)CC3)n2)cc1 | inactive
69 | Cc1cccc(NC(=O)CN2CCCN(S(=O)(=O)c3ccc(Br)s3)CC2)c1 | -14.6 (active)
70 | COc1ccc(N2CCN(C(=O)CNC(=O)c3ccc(Br)o3)CC2)cc1 | inactive
